Columns and labels:
U-2932 [1] = test: growth inhibition by drug alone (1 - RLU/untreated control) (fraction); higher = stronger inhibition; details: 177Lu-lilotomab satetraxetan 0 ug/ml
How it was run: (§1)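 Compound doses on the pre-printed Selleck Cambridge Cancer Compound library plates were 10/100 nM for RIVA cells and 10/1,000 nM for U-2932 cells, seeded at 3,000 cells/well. Before seeding, cells were washed after 18 h with or without a radiolabelled anti-CD37 antibody conjugate (~600 MBq/mg; 0.5 µg/ml RIVA, 1 µg/ml U-2932). Growth inhibition was derived from RealTime-Glo luminescence relative to untreated no-drug control wells. Readings were taken daily starting on day 3, each after 1 h at 37°C, and each well's RLU was divided by the mean of 48 such wells per plate and subtracted from 1.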

RIVA [2] = test: as above; details: 177Lu-lilotomab satetraxetan 0 ug/ml
How it was run: as §1

U-2932 [3] = test: growth inhibition by drug plus 177Lu-lilotomab satetraxetan (1 - RLU/untreated control) (fraction); higher = stronger inhibition; details: 177Lu-lilotomab satetraxetan 1 ug/ml
How it was run: as §1

RIVA [4] = test: as above; details: 177Lu-lilotomab satetraxetan 0.5 ug/ml
How it was run: as §1

Row | SMILES | growth inhibition by drug alone (U-2932 [1]; 10 nM, time (day): 3) | growth inhibition by drug alone (U-2932 [1]; 10 nM, time (day): 4) | growth inhibition by drug alone (U-2932 [1]; 10 nM, time (day): 5) | growth inhibition by drug alone (U-2932 [1]; 10 nM, time (day): 6) | growth inhibition by drug alone (U-2932 [1]; 1000 nM, time (day): 3) | growth inhibition by drug alone (U-2932 [1]; 1000 nM, time (day): 4) | growth inhibition by drug alone (U-2932 [1]; 1000 nM, time (day): 5) | growth inhibition by drug alone (U-2932 [1]; 1000 nM, time (day): 6) | growth inhibition by drug alone (RIVA [2]; 10 nM, time (day): 3) | growth inhibition by drug alone (RIVA [2]; 10 nM, time (day): 4) | growth inhibition by drug alone (RIVA [2]; 10 nM, time (day): 5) | growth inhibition by drug alone (RIVA [2]; 10 nM, time (day): 6) | growth inhibition by drug alone (RIVA [2]; 100 nM, time (day): 3) | growth inhibition by drug alone (RIVA [2]; 100 nM, time (day): 4) | growth inhibition by drug alone (RIVA [2]; 100 nM, time (day): 5) | growth inhibition by drug alone (RIVA [2]; 100 nM, time (day): 6) | growth inhibition by drug plus 177Lu-lilotomab satetraxetan (U-2932 [3]; 10 nM, time (day): 3) | growth inhibition by drug plus 177Lu-lilotomab satetraxetan (U-2932 [3]; 10 nM, time (day): 4) | growth inhibition by drug plus 177Lu-lilotomab satetraxetan (U-2932 [3]; 10 nM, time (day): 5) | growth inhibition by drug plus 177Lu-lilotomab satetraxetan (U-2932 [3]; 10 nM, time (day): 6) | growth inhibition by drug plus 177Lu-lilotomab satetraxetan (U-2932 [3]; 1000 nM, time (day): 3) | growth inhibition by drug plus 177Lu-lilotomab satetraxetan (U-2932 [3]; 1000 nM, time (day): 4) | growth inhibition by drug plus 177Lu-lilotomab satetraxetan (U-2932 [3]; 1000 nM, time (day): 5) | growth inhibition by drug plus 177Lu-lilotomab satetraxetan (U-2932 [3]; 1000 nM, time (day): 6) | growth inhibition by drug plus 177Lu-lilotomab satetraxetan (RIVA [4]; 10 nM, time (day): 3) | growth inhibition by drug plus 177Lu-lilotomab satetraxetan (RIVA [4]; 10 nM, time (day): 4) | growth inhibition by drug plus 177Lu-lilotomab satetraxetan (RIVA [4]; 10 nM, time (day): 5) | growth inhibition by drug plus 177Lu-lilotomab satetraxetan (RIVA [4]; 10 nM, time (day): 6) | growth inhibition by drug plus 177Lu-lilotomab satetraxetan (RIVA [4]; 100 nM, time (day): 3) | growth inhibition by drug plus 177Lu-lilotomab satetraxetan (RIVA [4]; 100 nM, time (day): 4) | growth inhibition by drug plus 177Lu-lilotomab satetraxetan (RIVA [4]; 100 nM, time (day): 5) | growth inhibition by drug plus 177Lu-lilotomab satetraxetan (RIVA [4]; 100 nM, time (day): 6)
1 | COc1ccc(COc2cc3oc(=O)c4cc(C(C)O)ccc4c3cc2OC)cc1 (stereo unspecified) [Palomid 529] | 0.0334 | 0.0194 | -0.0368 | -0.114 | -0.0247 | 0.00321 | -0.0394 | -0.242 | 0.0296 | 0.0604 | -0.0136 | -0.281 | -0.0737 | -0.0625 | -0.0557 | -0.118 | -0.0294 | 0.00126 | 0.0363 | 0.0704 | -0.0939 | 0.0227 | 0.013 | 0.0753 | 0.337 | 0.478 | 0.494 | 0.503 | 0.321 | 0.445 | 0.454 | 0.453
2 | CCCCCOC(=O)Nc1nc(=O)n([C@@H]2O[C@H](C)[C@@H](O)[C@H]2O)cc1F [Capecitabine (Xeloda)] | -0.0672 | -0.0894 | -0.0926 | -0.0992 | -0.0819 | -0.0438 | -0.0714 | 0.0681 | -0.345 | -0.321 | -0.354 | -0.36 | -0.381 | -0.792 | -0.367 | -0.436 | -0.101 | -0.0507 | 0.0153 | 0.0328 | -0.139 | -0.0798 | -0.0339 | 0.114 | 0.468 | 0.533 | 0.549 | 0.549 | 0.378 | 0.466 | 0.465 | 0.483
3 | CN(C)Cc1c(C(=O)NCCOc2ccc(C(=O)NO)cc2)oc2ccccc12 | 0.0311 | 0.0492 | 0.0509 | -0.0158 | 0.972 | 0.985 | 0.987 | 0.988 | -0.0928 | -0.0394 | -0.0793 | -0.251 | 0.392 | 0.295 | 0.256 | 0.158 | 0.0477 | 0.0589 | 0.111 | 0.194 | 0.988 | 0.989 | 0.99 | 0.991 | 0.524 | 0.628 | 0.645 | 0.659 | 0.926 | 0.925 | 0.931 | 0.938
4 | C[C@@H](N)[C@H]1CC[C@H](C(=O)Nc2ccncc2)CC1 | -0.00242 | -0.0313 | -0.0598 | -0.119 | -0.0269 | -0.0273 | -0.115 | -0.0522 | -0.062 | -0.109 | -0.134 | -0.231 | -0.413 | -0.366 | -0.399 | -0.522 | -0.0365 | 0.0334 | 0.0633 | 0.082 | -0.014 | 0.0434 | 0.0766 | 0.194 | 0.59 | 0.588 | 0.605 | 0.619 | 0.339 | 0.452 |  | 

Reference: the supplement of paper PMC6897291
